From PubChem BioAssay AID2501 (Southern Research Specialized Biocontainment Screening …, 2010)
Screen size: about 2,200 compounds; about 1,200 (55%) were called active. So high a share suggests a set chosen from earlier hits. This is one part of the list. A number with no mark means an inactive call. The limit is not given here; nearly all actives have IC50 up to about 92 µM.

assay: counter assay for TAg ATPase ADP read-out – biochemical, ADP-Hunter, fluorescence, counter-screen (AID 2501); details: series mostly up to 100 µM; inhibition: at the top concentration;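 also: purified T antigen ATPase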;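 as to inhibition: 0% = enzyme with vehicle and 100% = reference inhibitor wells; higher means more inhibition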

| Compound | inhibition | IC50 |
| --- | --- | --- |
| CCOC(CNC(=O)C1CCN(S(=O)(=O)c2ccc3nc4c(c(C(=O)O)c3c2)CCCCC4)CC1)OCC | -31.7% |  |
| CCCCC1(C)OC(=O)C(=Cc2ccc(-c3ccc(Cl)c(C(=O)O)c3)o2)C(=O)O1 (stereo unspecified) | 18.5% [at 50 µM] |  |
| COc1cc(-c2nc3cnccn3c2Nc2ccccc2)ccc1O |  | 2.57 µM (active) |
| Cc1coc2c1C(=O)C(=O)c1c-2ccc2c(C)cccc12 | -32.7% |  |
| COc1ccc(-c2c(-c3ccc(O)cc3O)n[nH]c2C)cc1OC |  | 13.2 µM (active) |
| Nc1ccc(-c2nc3cc(N)ccc3n2CCO)cc1 |  | 9.16 µM (active) |
| COCCCOc1ccnc(CS(=O)c2nc3ccccc3[nH]2)c1C (stereo unspecified) | 28.1% |  |
| Cc1cccc(N2CCN(C(=O)Cn3sc4nc(C)cc(C)c4c3=O)CC2C)c1 (stereo unspecified) | -23.9% |  |
| Cc1cc(=O)[nH]c(N/N=C/c2c[nH]c3ccccc23)n1 |  | 5.41 µM (active) |
| CC1C/C(=C/c2ccco2)C(=O)/C(=C/c2ccco2)C1 (stereo unspecified) | 28.2% |  |
| Cc1cccc(C)c1NC(=O)CSCC(=O)c1ccc(O)c(O)c1 |  | 10.3 µM (active) |
| N#C/C(=C\c1cccc(Cl)c1)C(=O)c1ccccc1 | -20.2% |  |
| O=C(CCC(=O)N1CCN(c2ccc(O)cc2)CC1)c1cccs1 |  | 2.87 µM (active) |
| O=C(O)c1ccccc1NS(=O)(=O)c1ccc(NNC(=S)Nc2ccc(OC(F)F)cc2)c([N+](=O)[O-])c1 |  | 23 µM (active) |
| COc1ccccc1N1C(=O)C=C(Sc2nc(C)cc(C)n2)C1=O | 10.2% |  |
| S=c1[nH]nc(COc2ccccc2)n1/N=C/C=C/c1ccco1 | 21.1% |  |
| O=C1CCCN1CCCNC(=S)Nc1ccc(Nc2ccccc2)cc1 |  | 6.41 µM (active) |
| CN(C)c1nc(NCc2ccccc2)nc(N/N=C/c2ccc(Cl)cc2Cl)n1 | -30.1% |  |
| CN=C1S/C(=C\c2ccc(O)c(OC)c2)C(=O)N1C |  | 4.35 µM (active) |

| Compound | inhibition | IC50 |
| --- | --- | --- |
| O=C1NN(c2ccccc2)C(=O)/C1=C\c1ccc(-c2cc([N+](=O)[O-])ccc2O)o1 |  | 6.89 µM (active) |
| CCN(CC)c1ccc(NC(=O)c2cccnc2)c(C)c1 |  | 6.37 µM (active) |
| CC(C)CC(NC(=O)CC12CC3CC(CC(C3)C1)C2)C(=O)NC1=NCCS1 (stereo unspecified) | -26.1% |  |
| COc1ccc(-c2c(C)n([O-])c3c([n+]2=O)CCCCC3)cc1OC | -3.4% |  |
| Cc1ccc(-c2ccc(/C=C3\C(=O)ON=C3c3ccccc3)o2)c([N+](=O)[O-])c1 | 29.1% |  |
| O=C1/C(=C/C=C/c2ccco2)SC(=S)N1NS(=O)(=O)c1ccccc1 | 22.8% [at 12.5 µM] |  |
| O=c1c(-c2ccc(O)cc2)coc2cc(OC3OC(CO)C(O)C(O)C3O)ccc12 (stereo unspecified) |  | 12.9 µM (active) |
| CCOc1cc(/C=N/NC(=O)CCc2n[nH]c(=O)[nH]c2=O)ccc1O |  | 9.46 µM (active) |
| Nc1nc(-c2ccco2)cs1 |  | 10.8 µM (active) |
| CC(C)N1CC(C(=O)O)CC1=O (stereo unspecified) | -23.5% |  |
| CC1=C(C(=O)OCC(C)C)C(c2cccs2)NC(=S)N1 (stereo unspecified) | 21.6% |  |
| Oc1ccc(N2CCN(C(=S)NCCc3ccccc3)CC2)cc1 |  | 3.15 µM (active) |
| O=C(Cn1sc2ccccc2c1=O)NC12CC3CC(CC(C3)C1)C2 | 12.6% |  |
| CCCNC(=O)c1ccc2c(=O)c(O)c(-c3cccc(Br)c3)[nH]c2c1 | 22.1% |  |
| CCOC(=O)c1[nH]c2ccccc2c1NC(=S)Nc1cccc(C)c1C |  | 29 µM (active) |
| CCn1c(/C=C/c2c(C)[nH]c3ccccc23)nc2ccccc2c1=O | -12.5% |  |
| CCn1c(SCC(=O)c2ccc(O)c(O)c2)nnc1-c1ccccc1OC |  | 3.84 µM (active) |
| COc1ccc(-n2cc(CN3CCCC3)c(-c3cccc(F)c3)n2)cc1 | -4.56% |  |
| COc1cc(/C=C2/C(=N)N3C(=NC2=O)SN=C3S(C)(=O)=O)ccc1OS(=O)(=O)c1ccc(C)cc1 | -20.2% |  |

| Compound | inhibition | IC50 |
| --- | --- | --- |
| Cc1ccsc1C=Nc1ccc(O)cc1 |  | 5.76 µM (active) |
| NC(=O)Cn1c(=O)n(CCC(=O)NCCSCc2ccccc2)c(=O)c2ccccc21 | -26.1% |  |
| O=c1nc2s/c(=C\c3ccco3)c(=O)n2nc1Cc1ccc(F)cc1 | 5.11% |  |
| CC(=O)Nc1cccc(NC(=O)COc2ccc3c(c2)OCO3)c1 | 19.8% |  |
| Nc1c(/C=C2/C=CC(=O)C(O)=C2)c(=O)nc2sc(CC(=O)N3CCCC3)nn12 |  | 8.26 µM (active) |
| O=C(O)c1ccccc1NS(=O)(=O)c1cccc(-n2sc3ccccc3c2=O)c1 |  | 9.24 µM (active) |
| O=c1nc2s/c(=C\c3ccco3)c(=O)n2nc1Cc1ccccc1 | -12.8% |  |
| Cc1ccc(C)n1/N=C1/NC(=O)CS1 | -36% |  |
| CCSC1(SCC)N=C(N)C2(C#N)C(c3ccc(OC)c(OC)c3OC)C12C#N (stereo unspecified) |  | 96.4 µM (active) |
| COc1ccc(OC)c(/C=N/NC(=O)CCc2ccc(O)c(O)c2)c1 |  | 40.4 µM (active) |
| CC1(C)CC(=O)C=C(NCCc2ccccc2)C1 | -19.5% |  |
| Cc1ccc(NC(=O)CN2C(=O)N/C(=C\c3cccn3-c3cccc(C(=O)O)c3)C2=O)cc1 | 11.3% |  |
| N=C1/C(=C/c2ccc(Br)o2)C(=O)N=C2SC(CC(=O)N3CCCC3)=NN12 | -27.2% |  |
| O=C(CCC1CCCCC1)Nc1ccccc1C(=O)N1CCOCC1 | -12.4% |  |
| CCN1C(=O)C2(C(C(=O)c3cc4ccccc4o3)=C(O)C(=O)N2CCCN(C)C)c2ccccc21 (stereo unspecified) |  | 31.5 µM (active) |
| O=C(Nc1ccon1)c1cc2ccccc2oc1=O | 8.87% |  |
| COc1cc(Cn2c(-c3ccc(O)c(OC)c3)nc3ccccc32)ccc1O |  | 0.9 µM (active) |
| CCOc1cc(/C=N\NC(=O)Cn2nnc3ccccc32)ccc1O |  | 5.43 µM (active) |
